Experimental data as given in the supplement of paper PMC13380429.
A number with no mark means an inactive call.

System: Vero E6 infected with SARS-CoV-2
Test: inhibition of SARS-CoV-2 cytopathic effect; higher = more antiviral protection, active = above 15
Conditions: 48 h

| Compound | inhibition of SARS-CoV-2 cytopathic effect (1 nM) [%] | inhibition of SARS-CoV-2 cytopathic effect (8.33 nM) [%] | inhibition of SARS-CoV-2 cytopathic effect (100 nM) [%] | inhibition of SARS-CoV-2 cytopathic effect (833.33 nM) | inhibition of SARS-CoV-2 cytopathic effect (10000 nM) [%] |
| --- | --- | --- | --- | --- | --- |
| Cc1c(C)c2c(c(C)c1O)CCC(C)(COc1ccc(CC3SC(=O)NC3=O)cc1)O2 (stereo not given) [troglitazone] | 1.07 | 1.5 | 1.01 | 2.48% | 5.84 |
| CC1(C)CC[C@]2(NC(=O)C(C)(F)F)CC[C@]3(C)[C@H](C(=O)C=C4[C@@]5(C)C=C(C#N)C(=O)C(C)(C)[C@@H]5CC[C@]43C)[C@@H]2C1 [Omaveloxolone (RTA-408)] | 4.28 | 6.39 | 3.8 | 17.2% (active) | -13.7 |
| CC(=O)[C@@]1(O)CC[C@H]2[C@@H]3C[C@H](C)C4=CC(=O)C=C[C@]4(C)[C@@]3(F)[C@@H](O)C[C@@]21C [fluorometholone] | 0.01 | 0.61 | 0.19 | -0.97% | 1.57 |
| CN(CCc1ccc(Cl)c(Cl)c1)CCN1CCCC1 | -1.5 | -0.54 | 2 | 3.84% | -1.25 |
| CCc1cc2c(c(CC)n1)CCC(=O)N2Cc1ccc(-c2ccccc2-c2nnn[nH]2)cc1 | -4.46 | -5.09 | -2.79 | -3.64% | -0.49 |
| C/C(=N\c1ccccc1N)c1c(C)cc(=O)n(O)c1O | -2.19 | -2.18 | -1.91 | 3.65% | 1.35 |
| COc1c2ccoc2cc2oc(=O)ccc12 [bergapten] | -0.67 | -0.91 | -2.71 | 3.76% | 14.6 |
| N=C(N)SCCc1c[nH]cn1 [imetit] | -0.58 | -0.44 | -2.84 | -2.2% | -1.05 |
| NCC(O)c1ccc(O)cc1 (stereo not given) [octopamine] | -3.66 | -1.96 | -2.91 | -4.12% | 0.96 |
| CCCCCCCCCCCCCCCC(=O)OC(C)C [isopropyl-palmitate] | -1.17 | -0.59 | 0.66 | 1.48% | -2.42 |
| Cc1sc(N)c(C(=O)c2cccc(C(F)(F)F)c2)c1C | 1.09 | -1.79 | -3.31 | -3.27% | -2.62 |
| O=c1c(O)c(-c2ccc(O)c(O)c2)oc2cc(O)cc(O)c12 [quercetin] | 1.33 | 0.85 | 0.21 | 1.78% | 3.03 |
| CCOc1ccc(S(=O)(=O)O)c2cccnc12 [actinoquinol] | 0.25 | 0.94 | 0.78 | 1.14% | -3.36 |
| Cc1oc(=O)oc1COC(=O)C1=C([C@H]2CCCO2)S[C@@H]2[C@@H]([C@@H](C)O)C(=O)N12 [faropenem-medoxomil] | 2.73 | -1.09 | -0.59 | 2.96% | 1.04 |
| CO[C@@H](C)Cn1c(=O)n(C)c2cnc3ccc(-c4cncc(C(C)(C)O)c4)cc3c21 | 0.62 | 2.32 | -0.9 | -3.02% | -17.6 |
| CCCC(C(=O)OCCN(CC)CC)(c1ccccc1)c1ccccc1 [proadifen] | -8.13 | -2.48 | -0.9 | -3.07% | -9.2 |
| C[C@H](Nc1cc(NS(=O)(=O)N2CCC2)nc(SCc2cccc(F)c2F)n1)[C@@H](O)CO | 3.09 | 1.5 | 0.2 | 0.91% | 2.14 |
| CC1(C)O[C@@H]2C[C@H]3[C@@H]4CCC5=CC(=O)CC[C@]5(C)[C@@]4(F)[C@@H](O)C[C@]3(C)[C@]2(C(=O)CCl)O1 [halcinonide] | 2.25 | 1.06 | -0.43 | -0.9% | -0.92 |
